BAP1 inh = inhibitors of BAP1 deubiquitinase, primary screen, biochemical, Ub-AMC fluorescence, kinetic. recombinant BAP1, Ub-AMC hydrolysis fluorescence kinetic; active compounds read low. Ubiquitin carboxyl-terminal hydrolase BAP1 (Homo sapiens), Q92560. calls only at 20 µM. 0.48% of 72,000 active. AID 436, 2006;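 active means activity remaining at or below 50% of control, provided the compound also passes the data quality filters; inactive means the rest, including low values that fail the filters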;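 further: 100% = DMSO wells rate and 0% = substrate alone blank rate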
DAT uptake mod = changed hDAT dopamine uptake under cocaine IC80, either direction, primary screen, cocaine antagonist project, cell-based, LLC-PK1 hDAT, [14C]-dopamine uptake, MLSMR; Sodium-dependent dopamine transporter (Homo sapiens), Q01959; LLC-PK1 hDAT cells, [14C]-dopamine uptake with cocaine IC80; actives deviate in either direction; B-score at 10 µM; 1.3% of 110,000 active;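 active means Z score or B-score, a plate-position-corrected score, falls beyond the plate's 99.7% confidence bounds, in either direction; inactive means both scores lie inside the 99.7% bounds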;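 further: scored against the spread of the other compound wells on the same plate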
D1 mod = D1 CRE-luciferase signal change, two-sided – cell-based, HEK293 D1, dopamine EC30, D1 allosteric modulator project, primary screen | B-score at 10 µM | AID 641, 2007 | D(1A) dopamine receptor (Homo sapiens), P21728 | dopamine EC30 potentiation; actives deviate in either direction | 5.9% of 58,000 active;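 active means luminescence count or its row- and column-corrected plate score outside the 99.7% band of the plate's sample wells, on either side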
Target sequence (P21728 whole entry, looked up): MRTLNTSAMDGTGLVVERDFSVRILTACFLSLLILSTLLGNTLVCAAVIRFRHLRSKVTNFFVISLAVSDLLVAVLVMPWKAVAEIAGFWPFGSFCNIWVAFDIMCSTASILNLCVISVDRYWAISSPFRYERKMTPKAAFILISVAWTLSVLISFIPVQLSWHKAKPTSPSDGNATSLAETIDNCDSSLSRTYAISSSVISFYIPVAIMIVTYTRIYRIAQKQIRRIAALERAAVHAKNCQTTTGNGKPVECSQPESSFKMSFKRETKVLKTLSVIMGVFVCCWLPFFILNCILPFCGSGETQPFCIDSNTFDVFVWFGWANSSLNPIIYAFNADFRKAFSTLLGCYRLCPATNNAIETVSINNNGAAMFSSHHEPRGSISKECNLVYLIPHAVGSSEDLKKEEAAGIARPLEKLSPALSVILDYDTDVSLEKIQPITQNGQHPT
D1 mod confirm = D1 receptor positive allosteric modulators, retest, confirmation, cell-based, HEK293 D1, CRE-luciferase, duplicate | luminescence at 10 µM | dopamine EC30 potentiation; active compounds read high | AID 642, 2007 | shares compounds with D1 mod | 88% of 2,200 active;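 active means luminescence in either of two replicates above the same-plate mean plus 3 SD of the low-dose dopamine control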
D1 ag no DA = D1 receptor agonism without dopamine, confirmation, mechanism study for D1 allosteric modulator project, cell-based, HEK293 D1, CRE-luciferase, secondary assay 1; luminescence at 10 µM; luminescence, no dopamine; active compounds read high; 0.8% of 1,900 active; AID 646, 2007; shares compounds with D1 mod; in the data active means luminescence above about 3900
Isoprot counter = alters isoproterenol CRE-luciferase response in HEK293 cells; shares compounds with D1 mod; HEK293 D1 CRE-luciferase, isoproterenol EC30 counter-screen; active compounds read high; luminescence at 10 µM; 63% of 2,200 active;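 active means luminescence in either replicate above plate mean of wells with a partly effective reference agonist dose plus 3 SD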;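 further: isoproterenol raises cAMP through native beta-adrenoceptor Gs so signal bypasses D1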
Numbers without * were called inactive; i = inactive; / = no result given. Only a selection was taken, and hits are over-represented in it overall.

SMILES | BAP1 inh | DAT uptake mod | D1 mod | D1 mod confirm | D1 ag no DA | Isoprot counter
Cc1cc(C)n2c(SCC(=O)NCc3ccco3)nnc2n1 | i | -0.18 | -0.6 | / | / | /
O=C(CN1C(=O)c2ccccc2C1=O)NCC(=O)OCC(=O)c1ccc([N+](=O)[O-])cc1 | i | / | / | / | / | /
CCn1nc(NC(=O)c2ccncc2)c2cc3cccc(C)c3nc21 | i | 0.018 | 0.66 | / | / | /
CC(C)(C)C1CCc2onc(C(=O)N3CCOCC3)c2C1 (centres undefined) | i | 0.37 | 6* | 10148* | 1516 | 3152*
C=CCNc1sc(C(=O)c2cccs2)c(N)c1C#N | i | -0.18 | 16* | 22248* | 1616 | 3772*
CC12C=CC(C)(O1)C1C(=O)N(c3cccc4ccccc34)C(=O)C12 (centres undefined) | i | / | / | / | / | /
COc1ccc(C2CC(C(F)(F)F)n3nc(C(=O)N4CCC(C)CC4)c(Cl)c3N2)cc1OC (centres undefined) | i | / | / | / | / | /
O=C(c1ccccc1)c1ccc(OCC(O)CN2CCN(S(=O)(=O)N3CCCCC3)CC2)cc1 (centres undefined) | / | 1.1 | / | / | / | /
O=C(OCn1nnc2ccccc2c1=O)C1CCN(S(=O)(=O)c2cccs2)CC1 | i | -1.6 | 4* | 11392* | 1780 | 2944
Cc1ccc(C)c(NC(=O)CSc2nnc(CSc3nc(C)cc(C)n3)n2Cc2ccco2)c1 | i | 1.7 | 0.24 | / | / | /
CCOc1cc(-c2cc(-c3ccccc3)nc(N)c2C#N)ccc1O | / | -0.86 | / | / | / | /
Cc1ccc(S(=O)(=O)CCc2nc3ccccc3o2)cc1 | i | / | / | / | / | /
CCOc1nc(C)ccc1-c1noc(-c2ccncc2)n1 | i | 2 | 18* | 11268* | 1692 | 4352*
CCCOC(=O)c1ccc(Oc2c(-c3ccc(OC)cc3O)n[nH]c2C)cc1 | i | -0.25 | -0.051 | / | / | /
O=C(NCCCCNC(=O)c1cccc([N+](=O)[O-])c1)c1cccc([N+](=O)[O-])c1 | i | / | / | / | / | /
Cc1nn(-c2ccccc2)cc1/C=N/O | i | -1.2 | 4.3* | 7640* | / | 2532
Cc1cc(NC(=O)COc2nnc(-c3ccccc3)c3ccccc23)no1 | i | 0.48 | 5.5* | 6684* | 1432 | 2480
COc1ccc(C2=Nn3c(nnc3-c3ccco3)SC2)cc1 | / | 0.91 | / | / | / | /
O=C(Nc1cccc2ccccc12)c1cnn2c(C(F)(F)F)cc(-c3ccccc3)nc12 | i | / | / | / | / | /
CCOC(=O)CNC(=O)CSc1ncnc2c1cnn2-c1ccc(C)cc1 | i | -0.46 | -3.3 | / | / | /
CCC(c1nnnn1CCOC)N(Cc1ccc(C)cc1)Cc1cc2cc(OC)ccc2[nH]c1=O (centres undefined) | i | -0.66 | 5.8* | 14016* | 1612 | 5100*
CCOc1cc(C2C(C#N)=C(N)Oc3n[nH]c(-c4ccccc4)c32)ccc1O (centres undefined) | i | -0.039 | 3.8* | 5848* | 1448 | 2572
CNc1nc(Nc2ccc(C(C)=O)cc2)nc(OC(C(F)(F)F)C(F)(F)F)n1 | / | -5.9* | 21* | 17924* | 1544 | 5672*
COC(=O)c1ccccc1NC(=O)c1cnn2c(C(F)(F)F)cc(-c3ccccc3)nc12 | i | / | / | / | / | /
COc1ccc(NC2=C(Cl)C(=O)N(c3ccc(Br)cc3)C2=O)cc1 | i | / | / | / | / | /
SMILES | BAP1 inh | DAT uptake mod | D1 mod | D1 mod confirm | D1 ag no DA | Isoprot counter
COc1ccc(N2C(=O)C(N3C(=O)c4ccc([N+](=O)[O-])cc4C3=O)C2c2cc(Br)ccc2OC)cc1 (centres undefined) | i | / | / | / | / | /
O=C(Cn1c2ccccc2c(=O)c2ccccc21)Nc1ccc(OCc2ccccc2)cc1 | i | / | / | / | / | /
N=c1c(S(=O)(=O)c2ccccc2)cc2c(=O)n3ccccc3nc2n1CC1CCCO1 (centres undefined) | i | 0.57 | 7.6* | 10760* | 1756 | 3592*
CC1=C(C(=O)OCc2ccc3c(c2)OCO3)C(c2ccc([N+](=O)[O-])cc2)NC(=O)N1 (centres undefined) | i | / | / | / | / | /
Cc1c(NS(=O)(=O)CC23CCC(CC2=O)C3(C)C)c(=O)n(-c2ccccc2)n1C (centres undefined) | i | 0.78 | 3.3* | 6536 | 1760 | 3176
O=C(c1cccc2ccccc12)N1CCN(c2ccc([N+](=O)[O-])cc2)CC1 | i | / | / | / | / | /
CC(C)n1c(SCC(=O)c2ccc3c(c2)OCCO3)nc2c1c(=O)n(C)c(=O)n2C | i | 1.4 | 3.5 | / | / | /
COC1(OC)N=C(N)C2(C#N)C(c3cccc(Oc4ccccc4)c3)C12C#N (centres undefined) | i | 0.98 | 19* | 16148* | 1756 | 3936*
CC(=O)Nc1nc2n(n1)C(c1ccc(F)cc1)C=C(c1ccccc1)N2 (centres undefined) | i | 0.23 | 2 | / | / | /
CCCNC(=O)c1c(NC(=O)c2ccccc2C)sc2c1CCC2 | i | / | / | / | / | /

Screening results from PubChem BioAssay.
